Rab9 promoter act: Rab9 promoter activation; 320,000 tested, 2.8% active; Huh7 Rab9 promoter-luciferase reporter, luminescence, 24 h; Potency, µM (series often up to 9.22 µM), most hits filed as activators; AID 485297; also: nearly all actives have a fitted effect of over 60% in size
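Steps: seed 1500 Huh7 Rab9-luc cells per well, rest 2 h at 37 °C; add compound in DMSO; incubate 24 h; add luciferase reagent, 10 min ambient; read luminescence.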
SMN2 splice enh: SMN2 splice variant enhancement; HEK293 SMN2-luciferase splicing reporter, luminescence, 30-36 h; Potency, µM (top dose mostly 46.1 µM), hits mostly activators; 210,000 tested, 2.8% active; AID 1458; also: nearly all actives have a fitted effect of over 55% in size
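HEK293 cells carry an SMN2 minigene-luciferase reporter in which exon 7 inclusion puts luciferase in frame. Cells were seeded at 2000 cells/well, attached for 10-12 hours, then exposed to compounds for 30-36 hours at 37C before ONE-Glo luminescence.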
FLuc modulator: firefly luciferase modulation, counter-screen for miR-21 project | Potency, µM (series often up to 57.5 µM), most hits filed as inhibitors | purified FLuc, Km substrates, luminescence inhibition | AID 588342 | P08659 | 360,000 tested, 6.9% active; also: nearly all actives have a fitted effect of over 55% in size
Target sequence (P08659 whole entry, looked up): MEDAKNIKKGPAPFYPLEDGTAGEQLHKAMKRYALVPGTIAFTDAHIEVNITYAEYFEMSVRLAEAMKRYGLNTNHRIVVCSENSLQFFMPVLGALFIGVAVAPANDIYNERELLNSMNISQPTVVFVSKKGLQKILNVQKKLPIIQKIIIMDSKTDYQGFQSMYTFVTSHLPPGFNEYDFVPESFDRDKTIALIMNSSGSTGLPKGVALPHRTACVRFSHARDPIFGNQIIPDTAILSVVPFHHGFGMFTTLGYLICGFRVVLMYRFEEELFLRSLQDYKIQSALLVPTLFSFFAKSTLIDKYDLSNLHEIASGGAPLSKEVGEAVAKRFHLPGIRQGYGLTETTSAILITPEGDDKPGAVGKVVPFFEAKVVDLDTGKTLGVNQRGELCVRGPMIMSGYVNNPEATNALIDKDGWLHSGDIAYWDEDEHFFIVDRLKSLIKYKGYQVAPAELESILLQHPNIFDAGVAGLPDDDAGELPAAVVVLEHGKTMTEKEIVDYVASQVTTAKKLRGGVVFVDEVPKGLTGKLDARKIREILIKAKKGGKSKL
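Biochemical qHTS of compounds, final roughly 60 µM downward over six points, against 10 nM purified firefly luciferase using Km concentrations of substrates (10 uM D-luciferin, 10 uM ATP) in Tris acetate pH 7.5 buffer; luminescence output.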
ELG1 genotoxic: induces genotoxicity in HEK293T cells with luciferase-tagged ELG1; HEK293T ELG1-luciferase reporter, luminescence, 16 h; Potency, µM (highest dose often 46 µM), hits mostly activators; 330,000 tested, 1.3% active; AID 504466; also: nearly all actives have a fitted effect of over 60% in size
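After overnight (16 hr) compound treatment at 37 °C, ELG1-luciferase HEK293T cells were lysed with ONE-Glo; luminescence quantified 30 min later at room temperature.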
NPC1 promoter act: NPC1 promoter activation | Huh7 NPC1 promoter luciferase reporter, 24 h | 320,000 tested, 2.4% active | Potency, µM (titrated, usually from 9.22 µM), most hits filed as activators | AID 485313; also: nearly all actives have a fitted effect of over 60% in size
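Stable NPC1-promoter luciferase Huh7 line; cpd (DMSO) 24 h, 37 °C, 5% CO2; Amplite luciferase reagent 10 min RT; luminescence readout. qHTS format.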
Luc counter: blocks Kinase-Glo luciferase, a counter-screen artifact | Q27757 | Kinase-Glo luciferase, ATP luminescence, 8 min | Potency, µM (top dose mostly 38.3 µM), usual class: inhibitors | 200,000 tested, 0.28% active; also: nearly all actives have a fitted effect of over 60% in size
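Compound is pinned into ATP-containing buffer (10 uM ATP, imidazole pH 7.2, 7 mM MgCl2). Kinase-Glo luciferase reagent is then added. Light output is recorded following an 8-min room-temperature incubation.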
Each line names hits and unclear results; the compound was inactive in the other large screens. An excerpt weighted towards active compounds, which were near 7.5% of everything screened. Calls follow the shape of the dose curve; as a rule, active = well fitted curve in the direction sought with a large enough effect; inconclusive = small, poorly fitted or top-dose-only effect, or another doubt; inactive = no such curve, though single readings can be large; an effect the other way counts as inactive or inconclusive.

O=C(Nc1ccc(-c2csc(-c3ccccc3)n2)cc1)c1ccccc1	none
Cc1ccc(OCCn2c(=O)n(C)c3ccccc32)cc1	Rab9 promoter act 2.8µM, FLuc modulator 11µM, ELG1 genotoxic inconclusive, NPC1 promoter act 3.2µM (no result: SMN2 splice enh)
O=C(COC(=O)CCC1CCCC1)Nc1ccc(F)cc1	none (no result: SMN2 splice enh, Luc counter)
O=C(O)c1ccc(-c2nc(-c3ccc(Cl)cc3Cl)cs2)cc1	Rab9 promoter act 1.41µM, SMN2 splice enh 11.2µM, FLuc modulator 8.49µM, ELG1 genotoxic inconclusive, NPC1 promoter act 1.58µM
Nc1nn2cc(-c3ccc(Br)cc3)nc2c2ccccc12	Rab9 promoter act 2.2µM, FLuc modulator 1.7µM, ELG1 genotoxic inconclusive, NPC1 promoter act 1.8µM (no result: SMN2 splice enh, Luc counter)
Cn1ccc(NC(=O)c2ccc(Cl)cc2Cl)n1	Rab9 promoter act 2.51µM, FLuc modulator 10.7µM, ELG1 genotoxic inconclusive, NPC1 promoter act 3.98µM (no result: SMN2 splice enh, Luc counter)
CCCCNc1nc(Oc2ccc(OCC(N)=O)nn2)nc(N2CCOCC2)n1	none (no result: Rab9 promoter act, ELG1 genotoxic, NPC1 promoter act, Luc counter)
CN(C)c1nc(N)c(C(=O)Nc2cccnc2)nc1Cl	SMN2 splice enh 11µM (no result: Rab9 promoter act, FLuc modulator, ELG1 genotoxic, NPC1 promoter act)
Cc1ccc(-c2nn(-c3cccc(F)c3)cc2CN2CCN(c3ccccn3)CC2)o1	FLuc modulator inconclusive (no result: SMN2 splice enh)
Cc1onc(NC(=O)NC(=O)c2ccccc2F)c1Br	FLuc modulator inconclusive, ELG1 genotoxic inconclusive (no result: SMN2 splice enh, Luc counter)
CCOC(=O)c1ccc(Nc2ncnc3c2cnn3C)cc1	none (no result: SMN2 splice enh, Luc counter)
Cc1nc(NC(=O)c2ccc(Cl)cc2)sc1-c1csc(Nc2cccc(F)c2)n1	FLuc modulator 11µM
N#C/C(=C\c1cccc(O)c1)C(=O)Nc1ccc2c(c1)OCCO2	FLuc modulator 0.48µM (no result: SMN2 splice enh, Luc counter)
O=C(c1ccc(-c2ccccc2)cc1)C1CCCN(Cc2ccncc2)C1 (stereo unspecified)	Rab9 promoter act 1.26µM, FLuc modulator 7.57µM, ELG1 genotoxic inconclusive, NPC1 promoter act 3.98µM (no result: SMN2 splice enh)
CCOC(=O)Cc1nnc(NC(=O)c2ccccc2OC)s1	FLuc modulator 16.9µM
O=C(COC(=O)c1ccco1)c1ccc(Cl)cc1	FLuc modulator 1.69µM (no result: SMN2 splice enh, Luc counter)
COc1ccccc1CNC(=O)Cn1nc(C)n2cccc2c1=O	none (no result: Rab9 promoter act, SMN2 splice enh, ELG1 genotoxic, NPC1 promoter act, Luc counter)
CCOc1ccc(NC(=O)c2cccc(NC(=O)c3ccccc3)c2)cc1	FLuc modulator inconclusive, NPC1 promoter act inconclusive (no result: SMN2 splice enh, Luc counter)
Cc1nc2sc(C(=O)N(C)Cc3ccccc3)c(NC(=O)c3ccccc3)c2c(C)c1Cl	none (no result: Rab9 promoter act, ELG1 genotoxic, NPC1 promoter act, Luc counter)
O=C(N1CCCC1)N1CCN(c2ncnc3c(-c4ccc(Cl)cc4)nsc23)CC1	SMN2 splice enh inconclusive, FLuc modulator 17µM, ELG1 genotoxic inconclusive
Cc1c(Cl)cccc1-n1nnc(-c2nc(-c3ccc4c(c3)OCO4)no2)c1C	FLuc modulator 3µM (no result: Rab9 promoter act, SMN2 splice enh, ELG1 genotoxic, NPC1 promoter act, Luc counter)
COc1ccc(/C(N)=N/OC(=O)C2CCCCC2)cc1OC	Rab9 promoter act inconclusive, FLuc modulator inconclusive, NPC1 promoter act inconclusive (no result: SMN2 splice enh, Luc counter)
CC1CCCC(C)N1C(=O)COC(=O)CNC(=O)c1ccccc1 (stereo unspecified)	none (no result: SMN2 splice enh, Luc counter)
Cc1nc2nc(-c3ccco3)nn2c(C)c1Cl	SMN2 splice enh 35µM
O=C(Cn1c(=O)nc(-c2ccccc2)c2cc(Cl)ccc21)N1CCN(c2ccc(F)cc2)CC1	none (no result: Rab9 promoter act, SMN2 splice enh, ELG1 genotoxic, NPC1 promoter act, Luc counter)
CC1CCC2(CC1)Nc1ccccc1C(=O)N2c1ccccc1 (stereo unspecified)	Rab9 promoter act inconclusive, SMN2 splice enh inconclusive, ELG1 genotoxic inconclusive
COc1ccc(N/C=C\C(=O)c2ccc3c(c2)OCO3)cc1OC	FLuc modulator 1.69µM, ELG1 genotoxic inconclusive
COc1ccc(OC)c(/C=N\NC(=O)c2cc3c(ccc4ccccc43)o2)c1	none (no result: SMN2 splice enh, Luc counter)
O=C(CN1CCSc2ccccc21)NCc1ccccc1F	none (no result: Rab9 promoter act, SMN2 splice enh, ELG1 genotoxic, NPC1 promoter act, Luc counter)
Cc1c(NC(=O)C(F)(F)F)ccc2nc3c(=O)n(C)c(=O)n(C)c3nc12	none (no result: Rab9 promoter act, ELG1 genotoxic, NPC1 promoter act, Luc counter)
Cc1ccc(C(=O)NCCC(C)C)cc1NC(=O)c1nsc2ccccc12	none (no result: Rab9 promoter act, SMN2 splice enh, ELG1 genotoxic, NPC1 promoter act, Luc counter)
Cc1nc(N)sc1-c1csc(Nc2cccc(C(=O)O)c2)n1	FLuc modulator 7.6µM (no result: SMN2 splice enh, Luc counter)
CCN(C)c1ccc(/C=N\n2nnnc2N)cc1	SMN2 splice enh 11µM, FLuc modulator 12µM, ELG1 genotoxic 9.2µM
Clc1ccc(Cn2nnc(-c3ccccc3)n2)cc1	FLuc modulator inconclusive
Cc1ccc(Cl)cc1NC(=O)COCc1cc(-c2ccco2)on1	none (no result: Rab9 promoter act, SMN2 splice enh, ELG1 genotoxic, NPC1 promoter act, Luc counter)
Cc1cc(C(=O)Nc2ccc(Br)cn2)sc1C	Rab9 promoter act 2.24µM, ELG1 genotoxic inconclusive, NPC1 promoter act 1µM (no result: SMN2 splice enh, FLuc modulator, Luc counter)
Cc1ccc(Cl)cc1NC(=O)Cn1nc2c(cc1=O)CC(C)CC2 (stereo unspecified)	none (no result: Rab9 promoter act, SMN2 splice enh, ELG1 genotoxic, NPC1 promoter act, Luc counter)
CN1C(=O)c2ccccc2Sc2ccc(NC(=O)COc3ccc(F)cc3)cc21	none (no result: Rab9 promoter act, SMN2 splice enh, ELG1 genotoxic, NPC1 promoter act, Luc counter)
O=C(COn1nnc2ccccc21)NCC1CCCCC1	FLuc modulator 16.9µM, ELG1 genotoxic 12.6µM
Cc1ccc(NC(=O)c2oc3ccc(S(=O)(=O)N(C)C4CCCCC4)cc3c2C)cc1Cl	none (no result: Rab9 promoter act, SMN2 splice enh, ELG1 genotoxic, NPC1 promoter act, Luc counter)
Cc1cc([N+](=O)[O-])ccc1NC(=O)c1csc(C)c1C	Rab9 promoter act 2µM, FLuc modulator 3.8µM, ELG1 genotoxic 4.1µM, NPC1 promoter act 1.4µM (no result: SMN2 splice enh, Luc counter)
COc1ccc(C(=O)OCC(=O)c2ccc3c(c2)NC(=O)CO3)cc1S(=O)(=O)N1CCOCC1	none (no result: Rab9 promoter act, SMN2 splice enh, FLuc modulator, NPC1 promoter act, Luc counter)
Cc1ccccc1Cn1c(SCc2ccc(C(=O)NC3CCCCC3)cc2)nc2ccncc21	FLuc modulator inconclusive (no result: Rab9 promoter act, ELG1 genotoxic, NPC1 promoter act, Luc counter)
O=C(Nc1ccc(NC(=O)C2CC2)cc1)c1ccco1	Rab9 promoter act 1.8µM, FLuc modulator 19µM, ELG1 genotoxic 13µM, NPC1 promoter act 3.2µM (no result: SMN2 splice enh, Luc counter)

Screening data deposited in PubChem by National Center for Advancing Translational Sciences (NCATS).
